# Screens deposited in PubChem BioAssay by University of Kansas High Throughput Screening Laboratory.
# Pf apPOL inh: Pf-apPOL inhibitors, biochemical, fluorescence; Recombinant Pf-apPOL, molecular beacon fluorescence, 1.5 h; inhibition, % at 10 µM; AID 1794808, 2022; actives 0.25% (n = 210,000); Plasmodium falciparum apicoplast DNA polymerase (apPOL)
# mHTT CaM bind: mutant huntingtin-calmodulin interaction inhibitors – biochemical, AlphaScreen, primary screen | inhibition, % at 15 µM | AlphaScreen His-mHTT/GST-CaM binding, luminescence | P42858 | actives 3.6% (n = 190,000);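 also: 0% = both proteins with DMSO and 100% = one protein alone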
# Target sequence (P42858 whole entry, looked up, stated change not applied): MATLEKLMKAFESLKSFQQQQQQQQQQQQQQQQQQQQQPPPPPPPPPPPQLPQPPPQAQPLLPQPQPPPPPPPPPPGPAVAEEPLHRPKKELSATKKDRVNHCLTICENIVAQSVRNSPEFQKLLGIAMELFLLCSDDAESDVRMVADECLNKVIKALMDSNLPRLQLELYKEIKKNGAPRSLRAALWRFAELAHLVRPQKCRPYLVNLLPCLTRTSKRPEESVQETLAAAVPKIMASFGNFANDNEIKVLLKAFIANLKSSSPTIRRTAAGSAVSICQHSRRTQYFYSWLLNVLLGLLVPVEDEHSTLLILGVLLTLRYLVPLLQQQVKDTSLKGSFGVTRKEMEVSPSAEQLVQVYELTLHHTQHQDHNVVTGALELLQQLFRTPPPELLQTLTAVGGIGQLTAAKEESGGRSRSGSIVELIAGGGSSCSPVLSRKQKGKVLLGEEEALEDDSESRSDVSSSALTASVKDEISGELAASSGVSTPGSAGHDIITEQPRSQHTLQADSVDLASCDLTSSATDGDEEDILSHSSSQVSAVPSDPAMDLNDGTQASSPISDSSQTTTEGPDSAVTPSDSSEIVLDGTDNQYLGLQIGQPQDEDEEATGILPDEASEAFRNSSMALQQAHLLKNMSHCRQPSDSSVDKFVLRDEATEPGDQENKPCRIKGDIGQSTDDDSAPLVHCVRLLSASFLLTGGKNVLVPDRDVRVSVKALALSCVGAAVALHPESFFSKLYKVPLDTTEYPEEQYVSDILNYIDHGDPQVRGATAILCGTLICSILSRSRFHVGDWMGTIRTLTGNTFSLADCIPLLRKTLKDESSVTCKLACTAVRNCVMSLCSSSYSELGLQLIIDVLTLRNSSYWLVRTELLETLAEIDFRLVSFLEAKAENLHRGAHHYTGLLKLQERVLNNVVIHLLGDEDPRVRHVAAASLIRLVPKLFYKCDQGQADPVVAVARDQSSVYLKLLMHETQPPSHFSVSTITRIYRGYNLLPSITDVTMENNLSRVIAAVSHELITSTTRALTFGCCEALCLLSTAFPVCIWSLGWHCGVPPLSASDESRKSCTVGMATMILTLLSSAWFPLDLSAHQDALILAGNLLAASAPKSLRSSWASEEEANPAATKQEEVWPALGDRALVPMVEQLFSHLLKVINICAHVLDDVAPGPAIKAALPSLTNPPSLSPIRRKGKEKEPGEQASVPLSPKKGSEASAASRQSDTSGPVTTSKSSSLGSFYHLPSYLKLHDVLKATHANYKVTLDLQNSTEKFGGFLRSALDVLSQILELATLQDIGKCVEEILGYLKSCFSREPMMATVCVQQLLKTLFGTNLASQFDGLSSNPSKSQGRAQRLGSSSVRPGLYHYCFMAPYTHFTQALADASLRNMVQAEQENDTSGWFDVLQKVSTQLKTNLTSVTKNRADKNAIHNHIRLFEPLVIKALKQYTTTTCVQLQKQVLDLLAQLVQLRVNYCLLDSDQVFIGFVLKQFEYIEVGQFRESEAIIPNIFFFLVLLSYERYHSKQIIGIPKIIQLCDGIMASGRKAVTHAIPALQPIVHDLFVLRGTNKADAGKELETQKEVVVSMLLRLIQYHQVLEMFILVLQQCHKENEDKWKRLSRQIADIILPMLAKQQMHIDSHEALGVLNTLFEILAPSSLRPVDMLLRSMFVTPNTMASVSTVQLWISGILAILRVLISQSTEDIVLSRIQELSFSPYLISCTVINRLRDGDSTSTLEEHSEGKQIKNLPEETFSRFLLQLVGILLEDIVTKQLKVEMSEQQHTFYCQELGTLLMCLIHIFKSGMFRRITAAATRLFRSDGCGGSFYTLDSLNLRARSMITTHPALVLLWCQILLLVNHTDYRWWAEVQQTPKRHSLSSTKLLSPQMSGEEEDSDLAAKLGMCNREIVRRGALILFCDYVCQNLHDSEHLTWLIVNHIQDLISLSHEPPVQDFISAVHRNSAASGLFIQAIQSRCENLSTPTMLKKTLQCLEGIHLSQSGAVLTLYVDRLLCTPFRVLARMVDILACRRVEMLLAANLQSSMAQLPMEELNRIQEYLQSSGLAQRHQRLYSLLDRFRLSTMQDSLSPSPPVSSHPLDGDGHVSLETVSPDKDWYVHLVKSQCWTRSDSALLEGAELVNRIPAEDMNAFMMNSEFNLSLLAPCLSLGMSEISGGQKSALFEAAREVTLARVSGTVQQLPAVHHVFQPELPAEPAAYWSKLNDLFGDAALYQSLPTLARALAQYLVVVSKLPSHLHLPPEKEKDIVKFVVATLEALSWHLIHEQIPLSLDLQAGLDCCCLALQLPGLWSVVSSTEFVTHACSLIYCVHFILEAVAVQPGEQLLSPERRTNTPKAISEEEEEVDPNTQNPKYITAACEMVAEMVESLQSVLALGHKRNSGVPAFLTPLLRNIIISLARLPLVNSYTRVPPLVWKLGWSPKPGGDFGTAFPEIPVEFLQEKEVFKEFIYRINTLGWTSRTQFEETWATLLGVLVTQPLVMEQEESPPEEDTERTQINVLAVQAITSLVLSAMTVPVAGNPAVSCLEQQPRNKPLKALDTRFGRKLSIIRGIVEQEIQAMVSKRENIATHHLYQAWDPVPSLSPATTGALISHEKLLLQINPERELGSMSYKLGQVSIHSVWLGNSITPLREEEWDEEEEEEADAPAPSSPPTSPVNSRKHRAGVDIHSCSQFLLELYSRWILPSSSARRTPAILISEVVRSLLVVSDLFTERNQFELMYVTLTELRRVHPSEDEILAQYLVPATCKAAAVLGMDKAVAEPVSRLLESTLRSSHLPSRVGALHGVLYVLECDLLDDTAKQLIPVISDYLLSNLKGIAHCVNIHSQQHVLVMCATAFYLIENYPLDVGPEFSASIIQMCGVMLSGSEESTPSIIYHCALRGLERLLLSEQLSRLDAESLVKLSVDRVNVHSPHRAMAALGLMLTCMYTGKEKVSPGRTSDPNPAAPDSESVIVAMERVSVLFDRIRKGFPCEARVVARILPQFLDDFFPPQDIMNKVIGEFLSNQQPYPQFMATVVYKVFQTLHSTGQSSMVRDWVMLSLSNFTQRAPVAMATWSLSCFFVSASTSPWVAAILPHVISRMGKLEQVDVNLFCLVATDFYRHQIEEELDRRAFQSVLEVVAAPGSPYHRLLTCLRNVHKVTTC
# Starred values were filed as active, the others as inactive; . = not tested or not shown. A selection: hits, their analogues and other compounds. The true share with any hit is near 3.5%. Rule as the data show it: active = inhibition above about 50%; inactive = the rest.
SMILES,Pf apPOL inh,mHTT CaM bind
CCCC(C)C(=O)Nc1ccc(OCC)cc1 (stereo not drawn),4.3,100.0*
COc1ccc(-c2nc(OC)n[nH]2)cc1,0.5,-4.2
Cc1ccc(S(=O)(=O)N2CCC(Oc3cccc(C(F)(F)F)c3)CC2)cc1,-9.9,94.7*
O=c1c2ccccc2ncn1-c1ccc(F)c(Cl)c1,1.8,-6.6
O=C(NCc1ccc(Cl)cc1)C1CCN(c2ccc(N3CCCC3)nn2)CC1,10.0,27.8
Cc1ccc(F)cc1NC(=O)CSc1cccc2cccnc12,0.2,2.7
CCSc1nnc2c(n1)OC(c1cc(OC)c(O)c(OC)c1)Nc1ccccc1-2 (stereo not drawn),94.6*,-3.0
COc1ccc(-c2c3c(=O)n(C)c(=O)n(C)c3cn2Cc2ccc(Cl)cc2)cc1,10.2,76.0*
O=C(SCc1c(Cl)cccc1Cl)c1ccc([N+](=O)[O-])o1,-6.7,.
Cc1nc(N)[nH]c(=O)c1Oc1ccccc1,-2.3,-1.8
COc1ccc(C(=O)N2CCC(N3CCCCCC3)CC2)cc1,-3.6,-1.7
Cc1ccc(OCC(O)Cn2cnc3ccccc32)cc1 (stereo not drawn),8.8,6.0
O=[N+]([O-])c1ccc(/C=C/S(=O)(=O)N2C=Cc3ccccc3C2c2c[nH]c3ccccc23)cc1 (stereo not drawn),1.9,57.0*
CCCCN(C)C(=O)CNC(=O)c1nn(-c2ccc(OC)c(Cl)c2)c(=O)c2ccccc12,0.4,18.0
COc1cccc(C2CC(c3cccc(Br)c3)Nc3nnnn32)c1 (stereo not drawn),2.5,-5.7
O=[N+]([O-])/C=C/c1ccc(-c2ccc(Br)cc2)o1,-2.7,51.1*
Cc1cccc(C(=O)N2CCc3c(c(C(=O)NCc4ccc(Cl)cc4)nn3C)C2)c1,23.2,91.2*
O=C1C=CC(=NS(=O)(=O)c2ccc(Cl)cc2)c2ccccc21,-2.5,98.0*
CCc1cccc(C)c1NC(=O)Cn1ccc2ccn(C)c2c1=O,-6.3,5.7
COc1ccccc1C1N(c2cc(Cl)ccc2OC)C(=O)C2CCCN21 (stereo not drawn),-1.9,1.1
Cc1nn(-c2ccccc2Cl)c(C(C)C)c1C(=O)NCc1cccnc1,-2.1,2.6
COc1ccccc1CNC(=O)c1cnn2c(C)c(Cc3cccc(Br)c3)c(C)nc12,-10.6,6.0
OCC(CO)(CO)NCC(O)Cn1c2ccc(Cl)cc2c2cc(Cl)ccc21 (stereo not drawn),1.2,67.9*
COc1ccc(C=C2Oc3cc(OC(=O)C4CCCCC4)ccc3C2=O)c(OC)c1OC,-7.1,-6.6
CN(C)c1cccc(C(=O)N2CCc3c(c(C(=O)NCc4ccccc4)nn3C)C2)c1,-5.4,50.5*
SMILES,Pf apPOL inh,mHTT CaM bind
C=CCOc1ccc(C=Nc2ccc(OC)cc2)c(O)c1,-1.8,0.0
Oc1c(I)cccc1C=Nc1ccc2oc(-c3ccncc3)nc2c1,-2.5,1.0
O=C1c2ccccc2C(=O)C1C1(C2C(=O)c3ccccc3C2=O)C(=O)Nc2ccccc21,-6.7,14.0
CC(C)C1C(=O)N(Cc2cn(CCC3OCCCO3)nn2)CCS(=O)(=O)N1Cc1ccc(-c2ccc(Cl)c(Cl)c2)cc1 (stereo not drawn),-5.8,73.6*
COc1cc(OC)cc(-c2nc3n(n2)C(c2ccccc2)C2=C(CCCC2=O)N3)c1 (stereo not drawn),2.2,22.8
O=C1NC(c2ccccc2)=C([N+](=O)[O-])C(c2cccc(Cl)c2)N1 (stereo not drawn),-3.4,8.5
Cc1nn(CC#N)c(C)c1Br,2.1,.
CCC1(C)CC(CCNCc2ccc(N(C)C)cc2)(c2ccc(OC)cc2)CCO1 (stereo not drawn),0.5,86.0*
Nc1ccc(C(=O)Nc2ccccc2)c(N)c1,-12.0,95.3*
COc1ccccc1-n1c(SCC(=O)Nc2cc(C)cc(C)c2)nc2c(c1=O)SCC2,-5.3,21.0
CC(=O)N1CCCC2(C1)Nc1ccccc1NC2=NCc1ccccc1 (stereo not drawn),0.7,72.2*
Clc1cccc(Cc2cn3cc(-c4ccccc4)nc3s2)c1,-7.4,-5.0
COc1ccc(C2=NN(C(=O)CN3CCOCC3)C(c3ccc(C)cc3C)C2)cc1 (stereo not drawn),-3.7,49.5
Oc1ccc(Cl)cc1N=Cc1cccc(I)c1O,-7.6,23.0
CCc1ccccc1N(CC(=O)Nc1ccc(F)cc1F)S(C)(=O)=O,-8.5,-0.7
COc1cccc(C2C=C(c3cccc(Br)c3)Nc3nnnn32)c1OC (stereo not drawn),-4.7,65.0*
O=C1C(Nc2cccc(O)c2)=C(N2CCCCC2)C(=O)c2ccccc21,-4.5,36.1
Cc1ccc2[nH]c3c(c2c1)CC(NC(=O)Cc1ccccc1C)CC3 (stereo not drawn),2.9,42.1
O=C(c1ccc(F)cc1F)N1CCC2(CC1)NC(=O)N(Cc1ccccc1Cl)C2=O,-3.7,5.3
Cc1ccc(N2NC(=O)/C(=C\c3ccc(Br)cc3)C2=O)cc1C,28.2,4.0
